Measurements published in PubChem BioAssay.
The source made the active and inactive calls.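 Rule for the calls, unless noted: active = inhibition of the reporter signal at or above 50%; inactive = inhibition below 50%.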

Tests used:
[1] = inhibitors of TNFa-induced NFkB p65 translocation, primary screen, imaging, HUVEC, MLSMR starter and 10KST1 sets (AID 438;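 active = inhibition above 20% together with a positive visual image hit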;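 note: compound added about 3h40 before a 20 min TNFalpha stimulation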;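 for inhibition: signal is the nuclear over cytoplasmic p65 intensity ratio per well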); settings: HUVEC TNFa-induced p65 nuclear translocation; cell count: measured here: nuclei count (cytotoxicity indicator), at 2.08 µM; inhibition: at 2 µM, stronger effect = higher value, 0% TNFa-plus-vehicle, 100% no-TNFa wells
[2] = inhibitors of mutant huntingtin aggregation, primary screen, imaging, exon1htt(103Q)mCFP cells, high-content imaging (AID 483;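 active = visual image review flags a hit and inhibition of aggregation exceeds 20%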;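 note: compound exposure lasted 3 days before fixation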;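 for nuclei count: percent of the per-plate median nuclei count of sample wells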); settings: exon1htt(103Q)mCFP cell line, aggregate imaging, at 2 µM; inhibition of aggregation: stronger effect = higher value; nuclei count: measured here: cell count, toxicity
[3] = inhibitors of E-selectin induction by TNFa, primary screen, imaging, HUVEC, immunofluorescence, MLSMR starter and 10KST1 sets (AID 487;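 active = visually confirmed hit in the image check and inhibition above 20%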;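 for inhibition: signal is fraction of cell area covered by stained E-selectin grains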;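 for nuclei count: 100% = median nuclei count of all wells on the same plate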); settings: HUVEC TNFalpha-induced E-selectin immunofluorescence imaging, at 2 µM; inhibition: stronger effect = higher value; nuclei count: measured here: cell number, toxicity
[4] = molecular target: Voltage-gated potassium channel subunit beta-2 (Rattus norvegicus) (UniProt P62483); test: KvBeta enzyme negative modulators, primary screen, biochemical, NADPH fluorescence (AID 622;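 active = fluorescence slope higher than the sample average by over 3 SD, cut at about -0.22 in these data, passing the limit was not always enough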;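 note: slope of raw intensity against log time taken from 70 to 1610 s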); settings: recombinant KvBeta, 4-cyanobenzaldehyde reduction, at 10 µM, stronger effect = higher value
Chain of Voltage-gated potassium channel subunit beta-2 (Rattus norvegicus) (P62483 whole entry, looked up): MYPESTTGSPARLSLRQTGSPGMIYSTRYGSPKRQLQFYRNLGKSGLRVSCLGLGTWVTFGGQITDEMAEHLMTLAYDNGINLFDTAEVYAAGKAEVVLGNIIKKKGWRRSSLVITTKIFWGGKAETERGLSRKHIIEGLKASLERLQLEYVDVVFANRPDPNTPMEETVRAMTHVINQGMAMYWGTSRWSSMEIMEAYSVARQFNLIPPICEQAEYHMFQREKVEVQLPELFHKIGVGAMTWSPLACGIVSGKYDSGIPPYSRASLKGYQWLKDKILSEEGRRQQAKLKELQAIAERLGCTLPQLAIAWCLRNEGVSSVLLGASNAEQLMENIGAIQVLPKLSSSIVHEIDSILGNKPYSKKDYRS

[5] = molecular target: Voltage-gated potassium channel subunit beta-2 (Rattus norvegicus) (UniProt P62483); test: KvBeta positive modulators, primary screen, biochemical, NADPH fluorescence (AID 623;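 active = NADPH fluorescence slope more negative than the mean of all samples by about 3 SD, 99.7% confidence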;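 note: fluorescence intensity change per second fitted from 20 to 320 s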); settings: Recombinant KvBeta, NADPH fluorescence decrease slope, 10 min; at 10 µM; stronger effect = lower value
[6] = molecular target: Alpha-2C adrenergic receptor (Homo sapiens) (UniProt P18825); test: modulators of alpha2C/GIRK thallium flux, primary screen, cell-based, HEK293 alpha2C/GIRK1/2 (AID 624;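 active = fluorescence slope after compound addition differing from the mean of all screened samples at 99.7% confidence, in either direction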;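 note: slope of fluorescence ratio to pre-addition baseline per second over 15 to 24 s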); settings: thallium flux BTC fluorescence, at 10 µM, actives lie on both sides
Chain of Alpha-2C adrenergic receptor (Homo sapiens) (P18825 whole entry, looked up): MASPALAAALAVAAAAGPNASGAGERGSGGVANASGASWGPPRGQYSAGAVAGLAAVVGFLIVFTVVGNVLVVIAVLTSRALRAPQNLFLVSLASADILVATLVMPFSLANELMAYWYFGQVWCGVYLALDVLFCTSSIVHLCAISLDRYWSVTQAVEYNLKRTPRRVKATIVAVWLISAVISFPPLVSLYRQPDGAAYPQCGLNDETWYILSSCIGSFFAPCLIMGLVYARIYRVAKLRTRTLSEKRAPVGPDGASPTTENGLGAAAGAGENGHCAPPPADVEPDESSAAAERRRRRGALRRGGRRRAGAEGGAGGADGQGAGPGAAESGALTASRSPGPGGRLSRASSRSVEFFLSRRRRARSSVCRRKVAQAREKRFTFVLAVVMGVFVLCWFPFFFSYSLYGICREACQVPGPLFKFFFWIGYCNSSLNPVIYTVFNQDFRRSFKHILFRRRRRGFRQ

[7] = inhibitors of Sendai virus-induced IRF3 signaling, primary screen, TLR/RLR signaling modifier project, cell-based, Sendai virus stimulus, luciferase, 10K MLSCN set (AID 602276;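 active = inhibition at or above 50% at 10 µM; inactive = inhibition below 50%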;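 note: firefly luciferase from ISG56 promoter only with Renilla not read in this screen; 0% = Sendai virus plus DMSO and 100% = medium plus DMSO without virus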); settings: HEK293 RL24 IRF3 luciferase reporter, at 10 µM, stronger effect = higher value
[8] = inhibitors of poly I:C-induced TLR3 signaling, primary screen, cell-based, poly I:C stimulus, luciferase, 10K MLSCN set (AID 602277); settings: HEK293-TLR3 RL24 IRF3 luciferase reporter, at 10 µM, stronger effect = higher value

| Structure (SMILES) | cell count [1] | inhibition [1] | inhibition of aggregation [2] | nuclei count [2] | inhibition [3] | nuclei count [3] | fluorescence slope [4] | NADPH fluorescence slope [5] | slope [6] | inhibition [7] | inhibition [8] |
| --- | --- | --- | --- | --- | --- | --- | --- | --- | --- | --- | --- |
| CC1CCCCN1C(=O)Cn1nnc(-c2cccnc2)n1 (centres undefined) | 493 | 8% (inactive) | -12% (inactive) | 93.1% | -23.4% (inactive) | 95.3% | -0.485 (inactive) | -4.8e-05 (inactive) | 0.00445 (inactive) | 9.95% (inactive) | 16.3% (inactive) |
| O=C(NCC(c1cccnc1)N1CCOCC1)c1ccco1 (centres undefined) | 453 | 2.4% (inactive) | -3.5% (inactive) | 100% | -42.3% (inactive) | 129% | -0.336 (inactive) | 3.2e-06 (inactive) | 0.00285 (inactive) | 15.9% (inactive) | 31% (inactive) |
| O=C(Nc1cccnc1)c1cccc(NC(=O)c2ccco2)c1 | 350 | 1.5% (inactive) | -3.4% (inactive) | 104% | 13.4% (inactive) | 115% | -0.446 (inactive) | 6.3e-05 (inactive) | 0.00622 (inactive) | 16.9% (inactive) | 22.4% (inactive) |
| CCOC(=O)N1CCN(C(=O)COc2ccc(S(=O)(=O)NC3CCCCC3)cc2C)CC1 | 536 | 9.7% (inactive) | -14.2% (inactive) | 105% | -31.8% (inactive) | 93.5% | -0.644 (inactive) | -4.2e-05 (inactive) | 0.00446 (inactive) | 3.18% (inactive) | -12.8% (inactive) |
| COCCn1c(SCC(=O)Nc2cccc(OC)c2)nnc1-c1ccccc1 | 690 | 2.1% (inactive) | 6.3% (inactive) | 96.7% | -16% (inactive) | 117% | -0.492 (inactive) | -3.1e-05 (inactive) | 0.00579 (inactive) | -0.479% (inactive) | 19.1% (inactive) |
| O=C(Cn1cc2c(n1)CCCCC2)N1CCc2ccccc2C1 | 670 | 12% (inactive) | 15.4% (inactive) | 88.6% | 27.7% (inactive) | 85.1% | -0.631 (inactive) | 1.4e-05 (inactive) | 0.0057 (inactive) | -16% (inactive) | -17.6% (inactive) |
| O=C(C1CCCO1)N1CCN(Cc2nc3ccccc3c(=O)[nH]2)CC1 (centres undefined) | 583 | 6.8% (inactive) | 14% (inactive) | 125% | -6.3% (inactive) | 104% | -0.421 (inactive) | 2.2e-05 (inactive) | 0.00673 (inactive) | 0.729% (inactive) | 31% (inactive) |
| Cc1nn(-c2ccc(F)cc2)c2sc(C(=O)O)cc12 | 354 | 4.7% (inactive) | 3.7% (inactive) | 86.9% | -87.2% (inactive) | 117% | -0.447 (inactive) | -0.00011 (inactive) | 0.00627 (inactive) | 13.2% (inactive) | 24% (inactive) |
| CCOC(=O)CN1C(=O)C(=O)c2cccc(C)c21 | 651 | -4.4% (inactive) | -8.1% (inactive) | 119% | -62.9% (inactive) | 119% | -0.601 (inactive) | -4.5e-05 (inactive) | 0.00699 (inactive) | 15.4% (inactive) | 34.9% (inactive) |
| S=c1[nH]ncn1-c1ccccn1 | 681 | -11% (inactive) | -25.8% (inactive) | 114% | -40.7% (inactive) | 109% | -0.41 (inactive) | -3.7e-05 (inactive) | 0.00408 (inactive) | 1.29% (inactive) | 8.61% (inactive) |
| Cc1cc(C(F)(F)F)nc(NCc2cccnc2)n1 | 597 | -31.3% (inactive) | -19.1% (inactive) | 97.7% | -79.3% (inactive) | 120% | -0.529 (inactive) | 1.9e-05 (inactive) | 0.00686 (inactive) | -7.81% (inactive) | -18.3% (inactive) |
| CCOC(=O)c1ccc(S(=O)(=O)Nc2cc(C(C)(C)C)no2)cc1 | 551 | -10.3% (inactive) | 5.8% (inactive) | 108% | -194% (inactive) | 152% | -0.612 (inactive) | 5.6e-06 (inactive) | 0.00811 (inactive) | -7.27% (inactive) | -2.9% (inactive) |
| COCCn1c(SCC(=O)Nc2cccc(OC)c2)nnc1-c1ccc(Cl)cc1 | 467 | 6.7% (inactive) | 8.5% (inactive) | 94.1% | -19.6% (inactive) | 97.1% | -0.598 (inactive) | -2.9e-05 (inactive) | 0.00322 (inactive) | 16.4% (inactive) | 22.6% (inactive) |
| COC(=O)c1ccccc1S(=O)(=O)NC(=O)c1ccccc1 | 368 | -2.8% (inactive) | -12.4% (inactive) | 96.8% | -26% (inactive) | 114% | -0.593 (inactive) | -3.3e-08 (inactive) | 0.00588 (inactive) | 13.5% (inactive) | 24.3% (inactive) |
